PLAP activator: PLAP enzyme activators, biochemical, luminescence, HTS; Alkaline phosphatase, placental type (Homo sapiens), P05187; purified PLAP enzyme, luminescent substrate read-out; active compounds read high; 1.2% of 96,000 active; activation fold at 20 µM; in the data active = activation fold above about 2
S1P2 agonist: S1P2 receptor agonists, primary screen, cell-based | Sphingosine 1-phosphate receptor 2 (Homo sapiens), O95136 | activation, % at 4.5 µM | 0.46% of 97,000 active | S1P2-expressing cell line, agonist reporter read-out; in the data active = activation above about 16%;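 also: 0% = vehicle low control and 100% = maximal reference agonist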
Target sequence (O95136 whole entry, looked up): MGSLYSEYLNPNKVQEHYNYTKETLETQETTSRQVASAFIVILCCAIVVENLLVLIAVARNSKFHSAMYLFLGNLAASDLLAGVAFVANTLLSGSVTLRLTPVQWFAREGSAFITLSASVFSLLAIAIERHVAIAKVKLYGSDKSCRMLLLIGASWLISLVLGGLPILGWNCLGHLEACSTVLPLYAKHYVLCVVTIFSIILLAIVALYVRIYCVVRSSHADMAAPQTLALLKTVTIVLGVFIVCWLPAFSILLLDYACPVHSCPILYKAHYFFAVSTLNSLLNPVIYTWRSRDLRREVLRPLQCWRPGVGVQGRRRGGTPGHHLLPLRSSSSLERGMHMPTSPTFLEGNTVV
GALR2 antag: GALR2 antagonists in receptor-expressing cells, primary screen; inhibition, % at 4 µM; 0.39% of 140,000 active; antagonist mode; Galanin receptor type 2 (Homo sapiens), O43603; AID 828, 2007; in the data active = inhibition above about 27%;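 also: cells stimulated with galanin 1-16 at roughly its EC80; 0% = agonist challenge control and 100% = basal control without agonist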
S1P2 antag: human S1P2 receptor antagonists, primary screen, cell-based | inhibition, % at 5 µM | cell-based S1P2 antagonist assay, inhibition at 5 uM | AID 736, 2007 | 0.21% of 97,000 active | Sphingosine 1-phosphate receptor 2 (Homo sapiens), O95136; in the data active = inhibition above about 45%;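 also: CRE beta-lactamase reporter cells expressing human S1P2 stimulated with S1P; 0% = agonist at EC80 alone and 100% = agonist plus reference antagonist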
GALR2 ag: GALR2 receptor agonists, primary screen, cell-based. Galanin receptor type 2 (Homo sapiens), O43603. GALR2-expressing cells, agonist activation read-out. activation, % (test concentration not listed). 0.48% of 140,000 active; in the data active = activation above about 5%, passing the limit was not always enough;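 also: 0% = vehicle buffer wells and 100% = reference agonist at full effect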
Active calls of the source: *. This is a sample that favours compounds with a hit; in the whole collection about 2% have one here.

How did O=c1oc2ccccc2cc1-c1nc2c(s1)CCCC2 do in these assays?
PLAP activator: 1.1; S1P2 agonist: 16*; GALR2 antag: 17; S1P2 antag: -6; GALR2 ag: 17*

Results for O=C1c2[nH]nc(-c3ccccc3O)c2C(c2ccc(F)cc2)N1Cc1ccco1 (configuration not stated) ?
PLAP activator: 2.4*; S1P2 agonist: -5; GALR2 antag: 2; S1P2 antag: 5; GALR2 ag: -2

How did COc1ccc(OC)c(C(=O)COC(=O)c2ccccc2O)c1 do in these assays?
PLAP activator: 1.1; S1P2 agonist: -10; GALR2 antag: 9; S1P2 antag: 6; GALR2 ag: -4

What do the screens show for `Cc1ccc(C(C)C)c(OCCNC(=S)Nc2cccc3ccccc23)c1`?
PLAP activator: 1.1; S1P2 agonist: -1; GALR2 antag: -8; S1P2 antag: -2; GALR2 ag: -3

Results for Cc1ccc(-c2nn3c(C)nnc3s2)cc1NC(=O)c1ccc(-c2cccc(Cl)c2)o1 ?
PLAP activator: 1.6; S1P2 agonist: -5; GALR2 antag: -23; S1P2 antag: 0; GALR2 ag: 0

How did COC(=O)c1ccc(S(=O)(=O)c2ccccc2)c(N)c1 do in these assays?
PLAP activator: 0.8; S1P2 agonist: -7; GALR2 antag: 6; S1P2 antag: -6; GALR2 ag: -1

Results for O=C1[C@@H]2Cc3c([nH]c4ccccc34)[C@@H](c3ccccc3)N2C(=O)[C@@H]2Cc3c([nH]c4ccccc34)[C@@H](c3ccccc3)N12 ?
GALR2 antag: 14; GALR2 ag: -1

How did CCCc1nc2ccccc2c(C(=O)OCC(=O)Nc2cccc(S(=O)(=O)N3CCOCC3)c2)c1CC do in these assays?
PLAP activator: 1.2; S1P2 agonist: 19*; GALR2 antag: 9; S1P2 antag: -10; GALR2 ag: -1

How did COc1ccccc1CNC(=O)CSCc1cnn(-c2ccccc2)c1-n1cccc1 do in these assays?
PLAP activator: 2.7*; S1P2 agonist: -4; GALR2 antag: 5; S1P2 antag: 14; GALR2 ag: -1

What do the screens show for `O=C(CN1CCCCCC1)N/N=C/c1cccs1`?
PLAP activator: 2.5*; S1P2 agonist: -2; GALR2 antag: -10; S1P2 antag: -19; GALR2 ag: 0

How did CCC(Sc1nc2ccccc2[nH]1)C(=O)Nc1cc(C)on1 (configuration not stated) do in these assays?
PLAP activator: 2.1*; GALR2 antag: -2; GALR2 ag: 0

Results for CO/N=C/NC(=O)NOCc1ncc(C(F)(F)F)cc1Cl ?
PLAP activator: 1.3; S1P2 agonist: -1; GALR2 antag: -11; S1P2 antag: -12; GALR2 ag: -1

Results for CCOc1cccc(-c2nnc3sc(-c4cc(OC)c(OC)cc4OC)nn23)c1 ?
PLAP activator: 1

What do the screens show for `COc1cc(-c2nnc3n2N=C(c2ccccc2)CS3)cc(OC)c1OC`?
PLAP activator: 1.1; S1P2 agonist: 34*; GALR2 antag: -7; S1P2 antag: -26; GALR2 ag: 1

Results for COc1ccc2cc3c(N)nn(C(=O)c4cccc([N+](=O)[O-])c4)c3nc2c1 ?
GALR2 antag: -2; GALR2 ag: 8.0*

Results for Cc1ccc(CNC(=O)c2ccc(N3CCCC3=O)cc2)cc1 ?
PLAP activator: 1; S1P2 agonist: -2; GALR2 antag: 7; S1P2 antag: 6; GALR2 ag: -2

What do the screens show for `Cc1cc(NC(c2cccnc2)c2ccc3cccnc3c2O)no1` (configuration not stated)?
PLAP activator: 2.4*; S1P2 agonist: -5; GALR2 antag: 16; S1P2 antag: -4; GALR2 ag: -2

Results for CCCNC(=O)CCC(NS(=O)(=O)c1ccc(C)cc1)C(=O)NCCC (configuration not stated) ?
PLAP activator: 0.9; S1P2 agonist: -6; GALR2 antag: -7; S1P2 antag: 0; GALR2 ag: -1

Results for CCCCN(CCCC)CCNC(=O)CNC(=O)c1cccs1 ?
PLAP activator: 0.9; S1P2 agonist: -1; GALR2 antag: 11; S1P2 antag: -5; GALR2 ag: -3

Results for O=[n+]1cc(-c2cccc3ccccc23)n([O-])c2c1CCC2 ?
PLAP activator: 1.2; S1P2 agonist: -6; GALR2 antag: 7; S1P2 antag: 0; GALR2 ag: -1

What do the screens show for `Cc1cc(C)c(S(=O)(=O)N(CC(=O)NCc2cccnc2)C2CCCCC2)c(C)c1`?
PLAP activator: 2.3*; S1P2 agonist: -1; GALR2 antag: 1; S1P2 antag: -1; GALR2 ag: 1

Results for CCOc1cc2c(C#N)c(N3CCNCC3)nc(N)c2c(N)n1 ?
PLAP activator: 0.9; S1P2 agonist: 20*; GALR2 antag: 3; S1P2 antag: -57; GALR2 ag: -3

How did O=C(Nc1ccc(-c2nc3ccccc3o2)c(O)c1)c1cc(-n2cnnc2)ccc1Cl do in these assays?
PLAP activator: 0.9; S1P2 agonist: 3; GALR2 antag: -8; S1P2 antag: -8; GALR2 ag: 1

Results for C=CCn1c(SCC(=O)N(C)C2CCS(=O)(=O)C2)nnc1-c1ccncc1 (configuration not stated) ?
PLAP activator: 1; S1P2 agonist: -4; GALR2 antag: 0; S1P2 antag: 9; GALR2 ag: -2

How did O=C(CSc1nnc(Cc2ccccc2)n1-c1ccccc1)NNC(=O)Cc1ccccc1 do in these assays?
PLAP activator: 2.5*; S1P2 agonist: -6; GALR2 antag: 3; S1P2 antag: -8; GALR2 ag: -1

How did O=C(CCC(=O)N1CCc2ccccc21)Nc1ccccc1 do in these assays?
PLAP activator: 1.2; S1P2 agonist: 58*; GALR2 antag: 6; S1P2 antag: 10; GALR2 ag: -2

What do the screens show for `CN1[C@@H]2CC[C@H]1CC(OC(=O)C(CO)c1ccccc1)C2` (some centres not stated)?
GALR2 antag: 11; GALR2 ag: -1

Results for CC1CCN(C(=O)C2CCN(CCCc3ccccc3)CC2)CC1 ?
PLAP activator: 2.2*; GALR2 antag: -3; GALR2 ag: 0

How did O=C(c1cccn(Cc2ccc(Cl)c(Cl)c2)c1=O)N1CCOCC1 do in these assays?
PLAP activator: 1.1; S1P2 agonist: -6; GALR2 antag: 13; S1P2 antag: 6; GALR2 ag: -4

Results for O=C(COC(=O)CC12CC3CC(CC(Br)(C3)C1)C2)NC(=O)NCc1ccco1 ?
PLAP activator: 1; S1P2 agonist: -3; GALR2 antag: -8; S1P2 antag: -13; GALR2 ag: 0

Results for COc1ccc(N(CC(=O)N/N=C/c2ccc(-c3ccc([N+](=O)[O-])cc3)o2)S(=O)(=O)c2ccc(C)cc2)cc1Cl ?
PLAP activator: 1; S1P2 agonist: -11; GALR2 antag: 7; S1P2 antag: 50*; GALR2 ag: -1

What do the screens show for `O=C(Nc1ccc2c(c1)OCO2)C(c1ccccc1)N1CCCCC1` (configuration not stated)?
PLAP activator: 0.9

Bioassay records (PubChem)
